# PubChem BioAssay (NCATS)
# Values joined by “and” are separate entries in the source; they are usually repeats but may differ in a detail not shown here. Equal entries are not always repeated. Results filed as inconclusive are left out. Where a call stands in place of a potency, no number is given. Some structures have more than one record in an assay (separate samples or runs), and their calls can disagree. Active and inactive are the calls of the source. Unless noted, calls follow the shape of the dose curve; as a rule, active = well fitted curve in the direction sought with a large enough effect; inconclusive = small, poorly fitted or top-dose-only effect, or another doubt; inactive = no such curve, though single readings can be large; an effect the other way counts as inactive or inconclusive.
# How the values were obtained:
# [1] = molecular target: Cytochrome P450 2D6 (Homo sapiens) (UniProt P10635); assay: Cytochrome P450 family 2 subfamily D member 6 (CYP2D6) small molecule antagonists: luciferase biochemical (cell-free) qHTS assay (AID 1645840; active = well fitted curve in the direction sought with a large enough effect in the repeat runs; an effect the other way counts as inactive or inconclusive; also: nearly all actives have a fitted effect of over 55% in size; also: potency is read from the fitted curve at half-maximal effect)
# Method in brief: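 P450-Glo luminescent screen: recombinant CYP2D6 enzyme–proluciferin substrate mix preincubated with compound 10 min at room temperature, then NADPH regeneration added for 1 h at room temperature. Detection reagent added for 20 min; luciferin light read as relative luminescence units.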
# [2] = molecular target: Cytochrome P450 2C9 (Homo sapiens) (UniProt P11712); assay: Cytochrome P450 family 2 subfamily C member 9 (CYP2C9) small molecule antagonists: luciferase biochemical (cell-free) qHTS assay (AID 1645842; active = well fitted curve in the direction sought with a large enough effect in the repeat runs; an effect the other way counts as inactive or inconclusive; also: nearly all actives have a fitted effect of over 55% in size; also: potency is read from the fitted curve at half-maximal effect)
# Method in brief: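 Luminescence, after 20 min with luciferin detection reagent, reflected CYP2C9 turnover during a 1 h NADPH-driven reaction at 37C. Enzyme-substrate mix contained 0.4% bovine serum albumin and was preincubated with compound 10 min at room temperature.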
# [3] = Primary qHTS for inhibitors of nuclear receptor binding SET domain protein 2 (NSD2) in an isogenic RCH-ACV NSD2 p.E1099K mutant (9B) (AID 1645876); also: nearly all actives have a fitted effect of over 70% in size; also: potency is read from the fitted curve at half-maximal effect
# [4] = Primary qHTS for inhibitors of nuclear receptor binding SET domain protein 2 (NSD2) in an RCH-ACV wild type WT cells (2C) (AID 1645877); also: nearly all actives have a fitted effect of over 70% in size; also: potency is read from the fitted curve at half-maximal effect
# [5] = molecular target: Glutathione peroxidase 1 (Homo sapiens) (UniProt P07203); assay: Primary qHTS Assay for Inhibitors of Recombinant Selenoprotein Glutathione Peroxidase 1 (GPX1) (AID 1845191); also: nearly all actives have a fitted effect of over 65% in size; also: potency is read from the fitted curve at half-maximal effect
# Method in brief: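 Recombinant GPX1 (10 nM final) was preincubated with compound for 30 min at room temperature, then reacted with 1 mM GSH, 0.5 mM CHP, 0.5 mM NADPH and 100 nM glutathione reductase; NADPH fluorescence (340/450 nm) was read at 0 and 15 min.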
# [6] = molecular target: Rap guanine nucleotide exchange factor 3 (Homo sapiens) (UniProt O95398); assay: Confirmatory qHTS for agonist of cAMP-regulated guanine nucleotide exchange factor 3 (EPAC1) (AID 1645881);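 also: EPAC1 catalysed release of BODIPY-GDP from Rap1B seen as fluorescence loss; nearly all actives have a fitted effect of over 75% in size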
# [7] = molecular target: Rap guanine nucleotide exchange factor 4 (Homo sapiens) (UniProt Q8WZA2); assay: Confirmatory qHTS for antagonist of cAMP-regulated guanine nucleotide exchange factor 4 (EPAC2) (AID 1645885); also: potency is read from the fitted curve at half-maximal effect; nearly all actives have a fitted effect of over 25% in size
# Rap guanine nucleotide exchange factor 4 (Homo sapiens), sequence (Q8WZA2 whole entry, looked up): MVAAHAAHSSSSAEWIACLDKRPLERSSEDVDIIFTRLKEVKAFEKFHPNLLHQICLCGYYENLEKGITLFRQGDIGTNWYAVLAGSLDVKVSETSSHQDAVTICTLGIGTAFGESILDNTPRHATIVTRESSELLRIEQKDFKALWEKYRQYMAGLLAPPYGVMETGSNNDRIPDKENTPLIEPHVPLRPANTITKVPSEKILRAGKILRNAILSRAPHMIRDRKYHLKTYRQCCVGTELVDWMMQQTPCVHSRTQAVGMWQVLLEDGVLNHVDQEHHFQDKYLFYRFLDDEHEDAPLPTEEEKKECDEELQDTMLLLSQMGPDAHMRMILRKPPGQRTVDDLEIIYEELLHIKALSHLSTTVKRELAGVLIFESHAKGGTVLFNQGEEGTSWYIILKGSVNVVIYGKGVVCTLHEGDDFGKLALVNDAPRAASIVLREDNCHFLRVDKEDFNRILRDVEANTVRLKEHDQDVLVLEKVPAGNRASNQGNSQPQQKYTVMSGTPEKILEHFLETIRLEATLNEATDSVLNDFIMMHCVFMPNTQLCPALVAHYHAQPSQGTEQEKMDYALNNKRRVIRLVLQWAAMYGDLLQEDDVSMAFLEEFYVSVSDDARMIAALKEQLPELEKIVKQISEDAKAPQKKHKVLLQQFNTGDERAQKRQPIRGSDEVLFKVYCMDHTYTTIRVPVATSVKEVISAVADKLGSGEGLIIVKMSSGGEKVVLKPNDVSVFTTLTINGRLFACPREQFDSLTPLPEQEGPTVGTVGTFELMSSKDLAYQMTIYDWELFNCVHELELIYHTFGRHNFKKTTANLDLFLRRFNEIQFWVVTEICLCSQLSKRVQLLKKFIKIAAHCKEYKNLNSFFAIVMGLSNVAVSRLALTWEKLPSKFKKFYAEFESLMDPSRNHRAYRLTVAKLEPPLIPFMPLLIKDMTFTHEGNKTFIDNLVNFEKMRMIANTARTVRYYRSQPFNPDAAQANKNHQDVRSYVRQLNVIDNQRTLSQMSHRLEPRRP
# Cytochrome P450 2C9 (Homo sapiens), sequence (P11712 whole entry, looked up): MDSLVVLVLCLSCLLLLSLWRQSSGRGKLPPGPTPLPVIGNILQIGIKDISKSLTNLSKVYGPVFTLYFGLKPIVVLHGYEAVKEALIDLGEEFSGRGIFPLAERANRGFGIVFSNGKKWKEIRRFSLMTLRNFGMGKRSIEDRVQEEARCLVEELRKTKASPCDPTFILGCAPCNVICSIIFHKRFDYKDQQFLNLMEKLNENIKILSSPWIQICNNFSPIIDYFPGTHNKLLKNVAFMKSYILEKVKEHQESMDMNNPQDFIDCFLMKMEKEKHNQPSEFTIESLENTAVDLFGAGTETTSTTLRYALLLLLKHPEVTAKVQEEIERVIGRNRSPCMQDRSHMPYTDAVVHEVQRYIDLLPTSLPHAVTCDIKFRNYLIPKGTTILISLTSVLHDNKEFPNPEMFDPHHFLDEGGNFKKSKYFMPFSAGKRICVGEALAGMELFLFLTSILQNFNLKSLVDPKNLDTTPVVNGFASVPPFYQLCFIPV
# Cytochrome P450 2D6 (Homo sapiens), sequence (P10635 whole entry, looked up): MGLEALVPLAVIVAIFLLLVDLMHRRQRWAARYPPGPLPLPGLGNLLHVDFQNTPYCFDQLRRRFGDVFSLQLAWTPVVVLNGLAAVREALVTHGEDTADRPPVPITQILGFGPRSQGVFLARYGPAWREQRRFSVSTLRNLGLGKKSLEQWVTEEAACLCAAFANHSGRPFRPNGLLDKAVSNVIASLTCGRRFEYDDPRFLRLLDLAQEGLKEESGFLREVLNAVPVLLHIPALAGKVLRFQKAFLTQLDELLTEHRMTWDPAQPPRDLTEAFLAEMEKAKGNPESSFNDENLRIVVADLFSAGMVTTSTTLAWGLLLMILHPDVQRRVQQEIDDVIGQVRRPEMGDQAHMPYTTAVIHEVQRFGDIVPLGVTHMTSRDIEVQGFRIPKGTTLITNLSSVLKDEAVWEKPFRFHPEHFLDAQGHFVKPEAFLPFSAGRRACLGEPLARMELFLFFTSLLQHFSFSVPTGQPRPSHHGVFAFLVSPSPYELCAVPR
# Glutathione peroxidase 1 (Homo sapiens), sequence (P07203 whole entry, looked up): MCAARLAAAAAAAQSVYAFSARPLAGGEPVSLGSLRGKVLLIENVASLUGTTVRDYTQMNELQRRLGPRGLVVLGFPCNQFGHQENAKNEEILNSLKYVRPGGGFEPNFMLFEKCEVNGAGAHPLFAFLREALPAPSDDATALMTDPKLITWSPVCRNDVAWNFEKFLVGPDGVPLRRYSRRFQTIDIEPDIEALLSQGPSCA
# Rap guanine nucleotide exchange factor 3 (Homo sapiens), sequence (O95398 whole entry, looked up): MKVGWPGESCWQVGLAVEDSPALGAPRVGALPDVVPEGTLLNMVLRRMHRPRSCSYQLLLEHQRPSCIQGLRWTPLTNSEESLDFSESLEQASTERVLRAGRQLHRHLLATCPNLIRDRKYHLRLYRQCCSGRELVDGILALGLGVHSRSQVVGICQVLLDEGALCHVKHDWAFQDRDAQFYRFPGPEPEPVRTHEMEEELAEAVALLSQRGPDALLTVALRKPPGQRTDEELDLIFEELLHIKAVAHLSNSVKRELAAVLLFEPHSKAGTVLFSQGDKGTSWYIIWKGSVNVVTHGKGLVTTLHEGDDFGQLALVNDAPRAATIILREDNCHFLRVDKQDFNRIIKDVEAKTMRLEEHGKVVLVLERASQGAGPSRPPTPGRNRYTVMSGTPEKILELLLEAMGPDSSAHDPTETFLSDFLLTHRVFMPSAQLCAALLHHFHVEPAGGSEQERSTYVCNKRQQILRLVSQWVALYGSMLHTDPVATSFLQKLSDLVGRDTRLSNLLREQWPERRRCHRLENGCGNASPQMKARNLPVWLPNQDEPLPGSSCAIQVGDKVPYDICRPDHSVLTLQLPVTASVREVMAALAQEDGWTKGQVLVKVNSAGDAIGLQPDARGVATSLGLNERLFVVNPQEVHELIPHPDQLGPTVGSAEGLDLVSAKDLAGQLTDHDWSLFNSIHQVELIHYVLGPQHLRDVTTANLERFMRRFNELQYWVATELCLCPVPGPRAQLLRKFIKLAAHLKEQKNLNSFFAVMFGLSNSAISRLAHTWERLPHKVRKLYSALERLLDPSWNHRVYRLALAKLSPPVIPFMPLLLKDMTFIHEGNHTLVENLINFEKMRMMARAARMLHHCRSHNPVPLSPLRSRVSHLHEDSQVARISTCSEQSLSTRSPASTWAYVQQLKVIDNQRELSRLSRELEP
SMILES,Potency [1],Potency [2],Potency [3],Potency [4],Potency [5],outcome [6],Potency [7]
COc1cc([C@H]2Oc3cc([C@H]4Oc5cc(O)cc(O)c5C(=O)[C@@H]4O)ccc3O[C@@H]2CO)ccc1O,inactive,8.71 µM (active),inactive,inactive and 23.5 µM (active),inactive,–,–
Nc1nc(Cl)nc2c1ncn2[C@@H]1O[C@H](CO)[C@@H](O)[C@@H]1F,inactive,inactive,10.6 nM (active) and 52.5 nM (active),8.4 nM (active) and 37.2 nM (active),inactive,–,–
OCCOCCN1CCN(C2=Nc3ccccc3Sc3ccccc32)CC1,inactive,inactive,inactive,inactive,inactive,–,–
CCO[C@@H]1O[C@H](C(COCc2ccccc2)OCc2ccccc2)[C@H](OCc2ccccc2)[C@H]1O (stereo partly drawn),11 µM (active),3.09 µM (active),23.7 µM (active),21.1 µM (active),inactive,–,–
Nc1ccc(C(=O)NCC(=O)O)cc1,inactive,inactive,inactive,inactive,inactive,–,–
FC(F)(F)C(F)(F)C(F)(F)C(F)(F)C(F)(F)C(F)(F)C(F)(F)C(F)(F)Br,inactive,inactive,inactive,inactive,inactive,–,–
CCCCCCCCCCCCOCCOCCOCCOCCOCCOCCOCCOCCOCCO,12.3 µM (active),21.9 µM (active),–,11.9 µM (active),–,–,–
CCCCCN=C(N)N/N=C/c1c[nH]c2ccc(OC)cc12,0.219 µM (active),inactive,7.5 µM (active),4.73 µM (active),inactive,–,–
N/C(=N\N=C\c1ccc(Cl)cc1)N/N=C/c1ccc(Cl)cc1,15.5 µM (active),13.8 µM (active),inactive,inactive,inactive,–,–
CC[N+](C)(CC)CCOC(=O)C(O)(c1ccccc1)C1CCCCC1 (stereo not drawn),0.776 µM (active),inactive,inactive,–,inactive,–,–
O=C1[C@H](CC[C@H](O)c2ccc(F)cc2)[C@@H](c2ccc(O)cc2)N1c1ccc(F)cc1,15.5 µM (active) and 9.52 µM (active),6.92 µM (active) and 9.52 µM (active),23 µM (active),–,inactive,–,–
CCN1CCN(C(=O)N[C@@H](C(=O)N[C@@H]2C(=O)N3C(C(=O)O)=C(CSc4nnnn4C)CS[C@H]23)c2ccc(O)cc2)C(=O)C1=O,inactive,inactive,inactive,inactive,11.4 µM (active),–,–
CNCCc1ccccn1,inactive,inactive,inactive,inactive,inactive,–,–
Oc1ccc(Cl)cc1Cc1cc(Cl)ccc1O,27.5 µM (active),7.76 µM (active),–,18.8 µM (active),–,inactive,35 µM (active)
CCc1ccc(C(=O)C(C)CN2CCCCC2)cc1 (stereo not drawn),0.871 µM (active),inactive,–,23.7 µM (active),inactive,–,–
CC(=O)O[C@]1(C(C)=O)CC[C@H]2[C@@H]3C=C(Cl)C4=CC(=O)CC[C@]4(C)[C@H]3CC[C@@]21C,inactive,8.71 µM (active),–,–,inactive,–,–
Clc1cccc(C(c2ccc3nc[nH]c3c2)n2ccnc2)c1 (stereo not drawn),15.5 µM (active),7.76 µM (active),inactive,inactive,inactive,–,–
NS(=O)(=O)c1cc(C(=O)O)cc(N2CCCC2)c1Oc1ccccc1,inactive,inactive,inactive,–,inactive,–,–
CCC1Nc2cc(Cl)c(S(N)(=O)=O)cc2S(=O)(=O)N1 (stereo not drawn),inactive,inactive,inactive,inactive,inactive,–,–
CC(C)[C@@H]1CC[C@@H](C)CC1=O,inactive,inactive,inactive,inactive,inactive,–,–
O=[N+]([O-])c1ccc(/C=N\O)o1,13.8 µM (active),inactive,–,inactive,–,–,–
CCOc1cc(OCC)c(C(=O)CCC(=O)O)cc1OCC,inactive,inactive,inactive,inactive,inactive,–,–
O=C(O)P(=O)(O)O,inactive,inactive,–,–,inactive,–,–
